Results: PubChem BioAssay AID1159580 (chemical genetic matrix, 2015)
In all, about 5,500 compounds went through this assay and about 2,000 (36%) were called active. About 18% were inconclusive and are not listed. Rule as the data show it: active = normalized growth mostly below about 0.91 (no sharp cut-off); inconclusive = no clear call, values can overlap the other calls; inactive = mostly above about 0.92. Some of the results follow.

Assay: chemical genetic growth profiling, strain panel (AID 1159580);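 also: tested at 20 µM; growth read once vehicle control cultures reached saturation at 30 °C; 1 = growth at the plate median or of vehicle wells; lower values mean less growth of the strain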
Details: S. cerevisiae deletion strains, growth OD
[1] = locus YAR019C, strain CDC15, active compounds read low
[2] = locus YBL105C, strain PKC1, active compounds read low
[3] = locus YBR135W, strain CKS1, active compounds read low
[4] = locus YBR136W, strain MEC1, active compounds read low
[5] = locus YBR160W, strain CDC28, active compounds read low
[6] = locus YDL017W, strain CDC7, active compounds read low
[7] = locus YDL028C, strain MPS1, active compounds read low
[8] = locus YDL101C, strain DUN1, active compounds read low
[9] = locus YDL108W, strain KIN28, active compounds read low
[10] = locus YDL132W, strain cdc53, active compounds read low
[11] = locus YDL214C, strain PRR2, active compounds read low
[12] = locus YDR052C, strain DBF4, active compounds read low
[13] = locus YDR054C, strain cdc34, active compounds read low
[14] = locus YDR226W, strain ADK1, active compounds read low
[15] = locus YDR477W, strain SNF1, active compounds read low
[16] = locus YER123W, strain YCK3, active compounds read low
[17] = locus YER133W, strain GLC7, active compounds read low
[18] = locus YFL009W, strain cdc4, active compounds read low
[19] = locus YFL029C, strain CAK1, active compounds read low
[20] = locus YFR003C, strain YPI1, active compounds read low
[21] = locus YFR019W, strain FAB1, active compounds read low
[22] = locus YFR028C, strain CDC14, active compounds read low
[23] = locus YGR040W, strain KSS1, active compounds read low
[24] = locus YGR052W, strain FMP48, active compounds read low
[25] = locus YGR092W, strain DBF2, active compounds read low
[26] = locus YHR030C, strain SLT2, active compounds read low
[27] = locus YHR079C, strain IRE1, active compounds read low
[28] = locus YHR082C, strain KSP1, active compounds read low
[29] = locus YHR205W, strain SCH9, active compounds read low
[30] = locus YIL147C, strain SLN1, active compounds read low
[31] = locus YJL095W, strain BCK1, active compounds read low
[32] = locus YJL128C, strain PBS2, active compounds read low
[33] = locus YJL157C, strain FAR1, active compounds read low
[34] = locus YJR016C, strain ILV3, active compounds read low
[35] = locus YJR066W, strain TOR1 (second series), active compounds read low
[36] = locus YJR066W, strain TOR1, active compounds read low
[37] = locus YKL048C, strain ELM1, active compounds read low
[38] = locus YKL067W, strain YNK1, active compounds read low
[39] = locus YKL101W, strain HSL1, active compounds read low
[40] = locus YKL193C, strain SDS22, active compounds read low
[41] = locus YKL203C, strain TOR2, active compounds read low
[42] = locus YLR113W, strain HOG1, active compounds read low
[43] = locus YLR133W, strain CKI1, active compounds read low
[44] = locus YLR403W, strain SFP1, active compounds read low
[45] = locus YML070W, strain DAK1, active compounds read low
[46] = locus YMR001C, strain CDC5, active compounds read low
[47] = locus YMR205C, strain PFK2 (second series), active compounds read low
[48] = locus YMR277W, strain FCP1, active compounds read low
[49] = locus YNL006W, strain LST8, active compounds read low
[50] = locus YNL020C, strain ARK1, active compounds read low
[51] = locus YNL161W, strain CBK1, active compounds read low
[52] = locus YNL183C, strain NPR1, active compounds read low
[53] = locus YNL207W, strain RIO2, active compounds read low
[54] = locus YNL222W, strain SSU72, active compounds read low
[55] = locus YNL307C, strain MCK1 (second series), active compounds read low
[56] = locus YOL078W, strain AVO1, active compounds read low
[57] = locus YOL136C, strain PFK27, active compounds read low
[58] = locus YOR061W, strain CKA2, active compounds read low
[59] = locus YOR119C, strain RIO1, active compounds read low
[60] = locus YOR231W, strain MKK1, active compounds read low
[61] = locus YOR329C, strain SCD5, active compounds read low
[62] = locus YPL031C, strain PHO85, active compounds read low
[63] = locus YPL153C, strain RAD53, active compounds read low
[64] = locus YPL204W, strain HRR25, active compounds read low
[65] = locus YPL209C, strain IPL1, active compounds read low
[66] = locus YPL256C, strain CLN2, active compounds read low
[67] = locus YPR025C, strain CCL1, active compounds read low
[68] = locus YPR106W, strain ISR1, active compounds read low
[69] = locus YPR111W, strain DBF20, active compounds read low
[70] = strain NNK1, active compounds read low
[71] = strain TSCII, active compounds read low

Measured: normalized growth

O=C1c2ccccc2O[C@@H](c2ccccc2)[C@@H]1NCc1ccccc1
inactive: [1] 0.915 | [2] 0.916 | [3] 0.922 | [4] 0.921 | [5] 0.922 | [6] 0.915 | [7] 0.919 | [9] 0.929 | [11] 0.867 | [12] 0.914 | [13] 0.879 | [15] 0.853 | [16] 0.836 | [17] 0.836 | [18] 0.894 | [19] 0.909 | [20] 0.916 | [21] 0.894 | [23] 0.85 | [24] 0.856 | [25] 0.844 | [27] 0.839 | [28] 0.906 | [29] 0.905 | [30] 0.915 | [31] 0.751 | [32] 0.874 | [33] 0.835 | [34] 0.906 | [35] 0.76 | [36] 0.864 | [37] 0.897 | [38] 0.89 | [39] 0.899 | [40] 0.905 | [41] 0.918 | [43] 0.89 | [44] 0.834 | [45] 0.85 | [46] 0.899 | [47] 0.863 | [48] 0.904 | [49] 0.915 | [50] 0.88 | [51] 0.903 | [52] 0.92 | [53] 0.89 | [54] 0.923 | [55] 0.895 | [56] 0.903 | [57] 0.863 | [58] 0.849 | [59] 0.89 | [60] 0.887 | [61] 0.911 | [62] 0.841 | [63] 0.846 | [64] 0.825 | [65] 0.918 | [67] 0.922 | [68] 0.909 | [69] 0.911 | [70] 0.891 | [71] 0.885
active: [8] 0.905 | [10] 0.893 | [14] 0.896 | [22] 0.891 | [26] 0.677 | [42] 0.739 | [66] 0.846

O=C1c2ccccc2O[C@@H](c2ccccc2)[C@@H]1NC1CCCCC1
inactive: [1] 0.904 | [2] 0.909 | [3] 0.914 | [4] 0.916 | [5] 0.927 | [6] 0.914 | [7] 0.913 | [9] 0.924 | [11] 0.883 | [14] 0.898 | [15] 0.87 | [16] 0.843 | [17] 0.841 | [19] 0.91 | [20] 0.915 | [21] 0.889 | [23] 0.866 | [24] 0.885 | [25] 0.871 | [27] 0.852 | [28] 0.933 | [29] 0.898 | [30] 0.909 | [31] 0.792 | [32] 0.872 | [33] 0.849 | [35] 0.771 | [36] 0.888 | [37] 0.901 | [38] 0.903 | [39] 0.906 | [40] 0.902 | [41] 0.922 | [43] 0.897 | [44] 0.849 | [45] 0.871 | [46] 0.901 | [47] 0.878 | [48] 0.905 | [50] 0.901 | [51] 0.9 | [52] 0.941 | [53] 0.898 | [54] 0.919 | [55] 0.904 | [56] 0.9 | [57] 0.887 | [58] 0.867 | [59] 0.945 | [60] 0.874 | [61] 0.909 | [62] 0.867 | [63] 0.864 | [64] 0.843 | [65] 0.917 | [66] 0.858 | [67] 0.914 | [68] 0.91 | [69] 0.92 | [70] 0.905 | [71] 0.881
active: [8] 0.898 | [10] 0.887 | [12] 0.907 | [13] 0.872 | [18] 0.884 | [22] 0.888 | [26] 0.697 | [34] 0.898 | [42] 0.747 | [49] 0.906
